# Rows were chosen to be rich in hits. Some 4.1% of all compounds tested hit in one or more screens of this group.
# 697 NFkB inh = lowers PMA/ionomycin-induced NF-kB signal in 697 B cells; AID 435022; 330,000 tested, 0.33% active; 697 B-cell NF-kB luciferase reporter, 16 h; inhibition, % at 4 µM; in the data active = inhibition above about 35%
# Jurkat NFkB inh = lowers PMA/ionomycin-induced NF-kB signal in Jurkat cells; AID 435003; PMA/ionomycin-induced NF-kB luciferase reporter, luminescence; inhibition, % at 4 µM; 330,000 tested, 0.53% active; in the data active = inhibition above about 50%
# aSyn 5UTR inh = MLPCN primary screen, SNCA 5' untranslated region; alpha-synuclein 5'UTR reporter, inhibitor activity; inhibition, % (tested at 7.5 µM); AID 1813; 300,000 tested, 0.82% active; in the data active = inhibition above about 60%; inconclusive = no clear call, values can overlap the other calls;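 note: H4 neuroglioblastoma cells stably carrying SNCA 5'UTR luciferase fusion; 0% = DMSO wells and 100% = positive control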
# Mdm2-MdmX inh = human Mdm2/MdmX binding inhibition; SaOS-2 split-luciferase Mdm2/MdmX complementation, luminescence; inhibition, % at 8 µM; AID 485346; 330,000 tested, 3% active; O15151+Q00987;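 active = inhibition of at least 50% at 8 µM in the primary screen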
# Gli-Sufu block = blocks Gli-Sufu signaling in a luciferase reporter. Sufu-KO-LIGHT fibroblasts, Gli luciferase reporter luminescence. inhibition, % at 5 µM. 340,000 tested, 0.74% active. AID 588413;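 active = inhibition above about 55%, limit read from the data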;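 note: 0% = DMSO-treated cells and 100% = wells with medium but no cells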
# KLF5 inhibitor = suppresses KLF5 promoter-driven expression; DLD-1 KLF5 promoter-luciferase reporter, luminescence; inhibition, % at 5 µM; 290,000 tested, 0.23% active;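 active = inhibition above a per-plate limit of that plate's mean compound inhibition plus 3 SD, cut at about 60% in these data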;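 note: 0% = DMSO wells and 100% = LY294002 at 200 µM; higher means less KLF5 promoter-driven luciferase light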
# Jurkat NFkB conf = inhibitors of the PMA/ionomycin-induced NF-kB reporter in Jurkat cells, retest; inhibition, % at 4 µM; Jurkat NF-kB luciferase, 16 h; shares compounds with Jurkat NFkB inh; 2,700 tested, 27% active;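 active = inhibition reaching about 45% at 4 µM in either replicate, limit read from the data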;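 note: plate controls were PMA/ionomycin stimulated DMSO wells for no effect and unstimulated DMSO wells for full effect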
# 697 NFkB conf = lowers PMA/ionomycin-induced NF-kB signal in 697 B cells; shares compounds with 697 NFkB inh; 697 B-cell NF-kB luciferase, 16 h; inhibition, % at 4 µM; 2,000 tested, 35% active; AID 449746; in the data active = inhibition mostly above about 28%, no sharp cut-off; inactive = mostly below about 22%
# Mdm2 MdmX conf = human Mdm2/MdmX binding inhibition, confirmed; shares compounds with Mdm2-MdmX inh; 10,000 tested, 55% active; inhibition, % at 8 µM; AID 489028; luminescent assay; in the data active = inhibition above about 40%
# FLuc counter = inhibits full-length luciferase, flagging false Mdm2/MdmX hits. shares compounds with Mdm2-MdmX inh. SaOS-2 full-length luciferase counterscreen, luminescence. inhibition, % at 8 µM. 6,200 tested, 77% active. AID 504607;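 active = mean inhibition at 8 µM reaching about 37%, which flags the compound as non-specific, limit read from the data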;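 note: p53-null SaOS-2 cells with luciferase driven by a doxycycline-inducible promoter; compound on cells about two nights before reading with doxycycline added after day one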
# * = called active by the depositor; ? = inconclusive; . = no result shown.
SMILES,697 NFkB inh,Jurkat NFkB inh,aSyn 5UTR inh,Mdm2-MdmX inh,Gli-Sufu block,KLF5 inhibitor,Jurkat NFkB conf,Mdm2 MdmX conf,FLuc counter,others
COc1ccc(/C=c2/sc3n(c2=O)C(c2ccccc2OC)C2=C(N=3)c3ccccc3CC2)cc1O (stereo not given),-15,70*,94*,70*,15,6,51*,87*,30,
CCN1/C(=C/c2ccc3cc(C)ccc3[n+]2CC)Sc2cc(C)c(C)cc21,65*,93*,.,81*,91*,-1,74*,85*,39*,697 NFkB conf=80*
COc1cc2nc(NC(=O)c3ccccc3)[nH]c(=O)c2cc1OC,4,-15,-13,-22,0,2,.,.,.,
Oc1ccccc1N=Nc1nc(-c2ccccc2)c(-c2ccccc2)[nH]1,-17,58*,107*,87*,93*,50,76*,86*,50*,
Cc1ccc(NC(=O)c2[nH]cnc2C(=O)NN)cc1,-13,-4,-65,-4,-8,-31,.,.,.,
COc1cccc(N2CCN(c3ncnc4c3[nH]c3ccccc34)CC2C)c1 (stereo not given),16,54*,-73,100*,.,-9,79*,98*,3,
CCOc1ccc2nc(NC(=O)c3ccco3)sc2c1,-327,-112,12,-92,.,1,.,.,.,697 NFkB conf=-288
CCCCN(C(=O)Cc1cccc(F)c1)c1c(N)n(CCC)c(=O)[nH]c1=O,-16,-2,9,1,0,12,.,.,.,
COc1ccc(Nc2nc(-c3sc(C)nc3C)cs2)cc1,-70,51*,39,50*,28,44,42,45*,61*,
C(=N\Nc1nc2ccccc2s1)/c1ccc2c(c1)OCO2,-333,-205,-190,-209,-74,-113,-91,.,.,697 NFkB conf=-264
O=C(N/N=C\c1c(O)ccc2ccccc12)c1ccc(S(=O)(=O)N2CCCCC2)cc1,-21,55*,114*,83*,85*,-9,73*,86*,55*,
COc1ccc(S(=O)Cc2ccc(C(=O)N3CCN(c4cccc(C)c4C)CC3)o2)cc1 (stereo not given),-118,51*,36,50*,26,25,20,55*,36*,
Cc1cc(-c2onc3ccc(Cl)cc23)ccc1O,-1,2,-91,-8,-3,-8,.,.,.,
O=c1c2cc3c(=O)n(-c4ccccc4O)c(=O)c3cc2c(=O)n1-c1ccccc1O,7,7,-20,9,-2,-19,.,.,.,
O=C(N/N=C/c1sc(N2CCOCC2)nc1-c1ccccc1)c1ccccc1O,29,9,23,7,-1,-10,.,.,.,
O=[N+]([O-])c1ccc(N=Nc2ccc(O)cc2O)cc1,63*,59*,45,98*,-2,-38,-12,56*,30,697 NFkB conf=-45
CCN1/C(=C/c2ccc3cc(C)ccc3[n+]2CC)Sc2ccccc21,86*,96*,100*,97*,89*,41,69*,95*,8,697 NFkB conf=49*
COc1ccc(-n2cc(CN[C@H]3CCCCNC3=O)c(-c3cccc(F)c3)n2)cc1,10,-6,-16,-15,6,-5,.,.,.,
CC1=Nc2cc(C(=O)NCC3CCCO3)ccc2Sc2ccc(Br)cc21 (stereo not given),-28,52*,-113,56*,-3,22,13,60*,61*,
CCOc1cc(C(=O)Nc2ccc3c4c(cccc24)C(=O)N3CC)cc(OCC)c1OCC,4,-9,-10,25,24,-13,.,.,.,

# Screens as filed in PubChem.
